In the library only some 7.3% were active in any assay of this set; here they are far more common.
SMN2 splice up – qHTS Assay for Enhancers of SMN2 Splice Variant Expression | AID 1458, 2008 | 210,000 compounds, 2.8% hits | Potency, µM (series often up to 46.1 µM), inactives show at the highest dose activity change, positive = activation, most hits filed as activators | HEK293 SMN2-luciferase splicing reporter, luminescence, 30-36 h; also: % of control where 0% means no effect; nearly all actives have a fitted effect of over 55% in size
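HEK293 cells carry an SMN2 minigene-luciferase reporter in which exon 7 inclusion puts luciferase in frame. Cells were seeded at 2000 cells/well, attached for 10-12 hours, then exposed to compounds for 30-36 hours at 37C before ONE-Glo luminescence.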
NPC1 prom act – qHTS Assay for NPC1 Promoter Activators. 320,000 compounds, 2.4% hits. Potency, µM (top dose mostly 9.22 µM), for the others: top-dose activation, most hits filed as activators. Huh7 NPC1 promoter luciferase reporter, 24 h. AID 485313, 2010; also: % of control where 0% means no effect; nearly all actives have a fitted effect of over 60% in size
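Huh7 reporter cells (NPC1 promoter driving luciferase) are dosed with compound for 24 h at 37 °C, 5% CO2; luciferase detection reagent is then added and luminescence measured after 10 min at ambient temperature.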
Rab9 prom act – qHTS Assay for Rab9 Promoter Activators; Huh7 Rab9 promoter-luciferase reporter, luminescence, 24 h; Potency, µM (doses to about 9.22 µM), for the others: at the highest dose activation, negative = inhibition, most hits filed as activators; 320,000 compounds, 2.8% hits; also: % of control where 0% means no effect; nearly all actives have a fitted effect of over 60% in size
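Measured in stably transfected Huh7 cells bearing a Rab9 promoter–luciferase construct: 24 h compound treatment at 37 °C, followed by luminescence detection.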
FLuc modulator – qHTS profiling assay for firefly luciferase inhibitor/activator using purifed enzyme and Km concentrations of substrates (counterscreen for miR-21 project). Luciferin 4-monooxygenase (Photinus pyralis), P08659. purified FLuc, Km substrates, luminescence inhibition. Potency, µM (series often up to 57.5 µM), for the others: at the highest dose activity change, negative = inhibition, usual class: inhibitors. 360,000 compounds, 6.9% hits. AID 588342, 2011;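 also: plate controls were vehicle for no effect and reference inhibitor for full effect; nearly all actives have a fitted effect of over 55% in size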
Target sequence (P08659 whole entry, looked up): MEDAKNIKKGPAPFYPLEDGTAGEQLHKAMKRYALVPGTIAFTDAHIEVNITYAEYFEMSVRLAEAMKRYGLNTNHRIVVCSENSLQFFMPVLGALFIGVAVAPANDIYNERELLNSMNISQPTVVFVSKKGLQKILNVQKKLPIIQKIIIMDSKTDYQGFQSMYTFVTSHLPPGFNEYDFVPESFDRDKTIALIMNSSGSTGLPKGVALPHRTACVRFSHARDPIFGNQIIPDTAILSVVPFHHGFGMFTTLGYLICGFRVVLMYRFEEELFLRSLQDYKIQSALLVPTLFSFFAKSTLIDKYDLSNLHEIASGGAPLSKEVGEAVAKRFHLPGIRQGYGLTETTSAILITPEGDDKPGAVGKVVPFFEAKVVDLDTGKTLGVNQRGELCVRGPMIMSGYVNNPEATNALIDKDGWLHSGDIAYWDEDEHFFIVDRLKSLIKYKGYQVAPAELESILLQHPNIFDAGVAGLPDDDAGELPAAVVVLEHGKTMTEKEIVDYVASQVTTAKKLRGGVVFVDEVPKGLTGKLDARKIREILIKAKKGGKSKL
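Purified P. pyralis luciferase (10nM final) with 10uM D-luciferin and 10uM ATP (Km levels) in 50mM Tris acetate pH 7.5, 10mM Mg acetate, 0.01% Tween-20, 0.05% BSA; qHTS 6-point titration, ~60 µM downward; luminescence read.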
ELG1 genotoxic – qHTS screen for small molecules that induce genotoxicity in human embryonic kidney (HEK293T) cells expressing luciferase-tagged ELG1. HEK293T ELG1-luciferase reporter, luminescence, 16 h. Potency, µM (top dose mostly 46 µM), for inactives: top-dose activity change, positive = activation, actives largely listed as activators. 330,000 compounds, 1.3% hits; also: % of control where 0% means no effect; nearly all actives have a fitted effect of over 60% in size
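Genotoxicity was scored as increased ELG1-luciferase reporter signal, measured by ONE-Glo luminescence (30 min, room temperature). Compound or vehicle exposure of the HEK293T reporter cells lasted 16 hr at 37°C.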
uPA surface inh – qHTS for Inhibitors of Cell Surface uPA Generation | cell surface uPA generation assay, qHTS | Potency, µM (titrated, usually from 38.3 µM), for the others: top-dose activity change, negative = inhibition, usual class: inhibitors | 330,000 compounds, 0.31% hits; active = well fitted inhibition curve with a large enough effect; inconclusive = small, poorly fitted or top-dose-only effect; inactive = no such curve, though single readings can be large or run the other way; tested in mouse RAW 264.7 cells; also: % is scaled to controls: 0 for no effect and ±100 for the full control effect; nearly all actives have a fitted effect of over 55% in size
* hit, by the source's call; ? = inconclusive; . = no result given. Unless noted, calls follow the shape of the dose curve; as a rule, active = well fitted curve in the direction sought with a large enough effect; inconclusive = small, poorly fitted or top-dose-only effect, or another doubt; inactive = no such curve, though single readings can be large; an effect the other way counts as inactive or inconclusive. Potency is read from the fitted curve at half-maximal effect.

SMILES | SMN2 splice up | NPC1 prom act | Rab9 prom act | FLuc modulator | ELG1 genotoxic | uPA surface inh
CC(=O)c1ccc(OCc2cc(C(=O)N3CC[C@@H]4CCCC[C@H]4C3)no2)cc1 | . | 2.51µM* | 2µM* | 9.53µM* | ? | -5.7%
O=S(=O)(c1cccc2nsnc12)N1CCN(c2ccccc2F)CC1 | . | -3.7% | -8.0% | 0.0% | -5.0% | 2.7%
Cc1c(C(=O)N/N=C/c2cccnc2)sc(N)c1C#N | . | -2.5% | 12.6% | -12.4% | 6.9% | 10.7%
O=C(Nc1cccc(C(=O)OCc2cc(=O)n3c4c(sc3n2)CCCC4)c1)c1ccccc1 | . | . | . | 2.39µM* | . | .
CCOC(=O)c1sc2nc3c(cc2c1N)COC(C)(C)C3 | 11.2µM* | 2.82µM* | 2.51µM* | 6.75µM* | ? | -1.9%
CCOC(=O)c1cccc(NC(=O)CCc2c(C)nn(-c3ccc(N4CCCCC4)nn3)c2C)c1 | . | . | . | 10.7µM* | . | .
CNc1ncc(C(=O)c2ccc(-c3ccccc3)cc2)s1 | . | 2µM* | 2.51µM* | 3.01µM* | ? | ?
COc1ccc(C2CC(=O)c3c(C)nc(N4CCN(C=O)CC4)nc3C2)c(OC)c1 (centres undefined) | -26.1% | . | . | 1.5% | . | .
Cc1cc(C(=O)N/N=C/c2c(C)nn(-c3ccccc3)c2C)c(C)o1 | . | 21.7% | ? | 21.3µM* | 8.2% | -2.0%
COc1ccc(NC(=O)N2CCc3c(sc4c3CCCC4)C2c2ccccc2OC)cc1 (centres undefined) | . | . | . | -0.5% | . | .
CCCCOc1ccc(S(=O)(=O)Nc2ccc(-c3ccc(N4CCCCCC4)nn3)cc2)cc1 | . | . | . | -3.5% | . | .
Cc1ccc(NC(=O)O/N=C/c2c(C)nn(C(C)(C)C)c2C)cc1Cl | . | -35.2% | -43.7% | 0.135µM* | -11.8% | -7.5%
O=C(Nc1ccc2c(c1)CCC2)c1ccc(Cl)nc1 | ? | 15.1% | ? | 12µM* | ? | -25.4%
COc1ccc(-c2nc(-c3ccccc3)c(-c3ccc(O)cc3)[nH]2)cc1 | 3.4% | . | . | ? | . | .
CCc1c(C)c2cc3c(c(C)c2oc1=O)OCN(CCc1ccccc1F)C3 | 24.2% | . | . | ? | . | .
Cc1ccc(C(=O)COC(=O)C(C)N2C(=O)C3C4C=CC(C4)C3C2=O)cc1C (centres undefined) | . | -3.5% | -0.5% | 13.5µM* | 2.3% | 6.6%
CCOC(=O)CNc1c(-c2ccc(OC)cc2)nc2ccc(Cl)cn12 | ? | 4.0% | 0.0% | 8.49µM* | ? | -10.9%
Cc1ccc(-c2nn(-c3ccc(F)cc3)cc2C(=O)NCCCN2CCCC2=O)cc1 | . | 1.4% | 2.9% | 10.7µM* | -6.7% | -5.0%
O=C(Nc1ccc2c(c1)OCCO2)c1ccc2ccccc2n1 | 11.2µM* | 0.1% | 4.47µM* | 2.13µM* | ? | -8.6%
CCN(CC)c1ccc(/C=C2/C(=O)ON=C2C)cc1 | -2.4% | -2.2% | -2.5% | 12µM* | 5.8% | -14.7%
CCOC(=O)Cc1csc(NC(=O)CSc2ncnc3c2cnn3-c2ccc(OC)cc2)n1 | -18.8% | -2.7% | 17.6% | 8.49µM* | -16.7% | -4.1%
COc1ccc(CSc2nc3ccncc3n2CC(=O)Nc2cc(C)cc(C)c2)cc1 | ? | . | . | 2.39µM* | . | .
C=CCNc1ncnc2c1cnn2-c1ccc(OC)cc1 | ? | 0.631µM* | 0.398µM* | 3.38µM* | ? | .
COc1cccc(NC(=O)COC(=O)c2c(F)cccc2F)c1 | 13.8% | -2.3% | -2.8% | 10.7µM* | 2.5% | 5.7%
O=C(NCC(c1ccco1)N1CCc2ccccc21)C(=O)Nc1ccccc1F (centres undefined) | . | -1.7% | 3.9% | -1.4% | ? | ?
SMILES | SMN2 splice up | NPC1 prom act | Rab9 prom act | FLuc modulator | ELG1 genotoxic | uPA surface inh
O=C(Nc1ccc(OCc2ccccc2)cc1)c1ccccc1 | ? | ? | ? | 1.2% | 16.4% | 5.1%
Cc1nc2nc(NC(=O)c3ccccc3F)[nH]n2c(=O)c1Cl | 4.2% | . | . | ? | . | .
O=C(NCc1noc2ccccc12)Nc1ccc(F)cc1F | . | . | . | -6.9% | . | .
COc1cccc2cc(-c3nc(-c4ccc(Cl)cc4)cs3)c(=O)oc12 | . | . | . | 5.4% | . | .
CC(C)(C)OC(=O)N/N=C\c1cccnc1 | . | 21.4% | ? | 10.7µM* | -13.4% | -9.9%
O=c1c2ccccc2nc(-c2ccc(Br)cc2)n1Cc1ccccc1 | -8.9% | 1.9% | -0.5% | -1.2% | -8.7% | 0.0%
CC1(CCc2ccccc2)NC(=O)N(CC(=O)N2CC(=O)Nc3ccccc32)C1=O (centres undefined) | . | 0.1% | 4.4% | -1.5% | -3.1% | -2.3%
Cc1ccc(C(=O)Nc2ccc(NC(=O)c3cccs3)cc2)cc1[N+](=O)[O-] | 5.4% | -2.2% | -11.8% | -1.2% | ? | -3.0%
COc1ccc(NC(=S)Nc2ncccc2C)cc1OC | 35.5µM* | ? | ? | ? | ? | -6.0%
O=C(Nc1cccc2ccccc12)c1ccccc1Cl | . | 0.0% | 6.5% | -11.8% | 1.3% | ?
COc1ccc(C2C=C(c3ccc(Cl)cc3)Nc3nc(-c4ccc(Cl)cc4)nn32)cc1 (centres undefined) | 1.0% | . | . | -14.4% | . | .
COc1ccc(OCc2cc(C(=O)NC(C)c3cnn(C)c3)no2)c(Cl)c1 (centres undefined) | . | ? | ? | 13.5µM* | ? | -2.6%
COc1ccccc1C(=O)Nc1cccc(OCc2cc(=O)n3ccccc3n2)c1 | . | . | . | 7.57µM* | . | .
O=C(Cc1cccs1)Nc1cccc(-c2nc3cc4ccccc4cc3[nH]2)c1 | 6.31µM* | 1.58µM* | 1.78µM* | 0.849µM* | ? | -13.4%
Brc1ccc(CSc2nnc(-c3ccco3)o2)cc1 | 12.6µM* | -1.1% | 8.3% | ? | 17.8% | -6.5%
O=C(OCC(=O)c1ccc[nH]1)c1ccc2ccccc2n1 | 6.0% | -1.2% | -4.6% | ? | 5.1% | 7.7%
CC(C)(C)c1ccc(-c2nc(C#N)c(N3CCC(C(N)=O)CC3)o2)cc1 | . | -1.4% | -0.2% | 21.3µM* | 0.9% | -7.1%
COc1ccc(N=c2oc3ccc(OC)cc3cc2-c2nc3ccccc3[nH]2)cc1 | ? | . | . | ? | . | -2.1%

High-throughput results (PubChem)
